Drawing on paper PMC7819943, “Rice protein-binding microarrays: a tool to detect cis-acting elements near promoter regions in rice”, this text covers binding signal for 42 sequences.

Over roughly 68,000 sequences, “fluorescence intensity (a.u.)” has its median near 9,100; the highest 2% begin near 16,000. The list comes from a sample in which the highest values are over-represented; it also holds similar and randomly drawn sequences.

The target in the experiment is OsWRKY34 (Oryza sativa, UniProt Q0JBA9 1-250). As to the kind of experiment: protein-binding microarray (RPBM); PBS, 2% BSA, 51.3 ng/ul salmon testes DNA, 50 uM zinc acetate, 200 nM TF, 25 C, 1 h; high values mean tight binding. The conditions noted are these: protein: recombinant; tags: N-terminal polyhistidine and DsRed monomer fusion (pET32a); label: CyDye5-dUTP incorporated in the synthesized complementary strand; 3' TTTTT single-stranded linker to array surface; dsDNA, one strand shown. Put shortly: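 The binding signal for each feature is its fluorescence intensity in arbitrary units. An Axon 4000B scanner was used to read a custom Agilent array that had been made double-stranded with Cy5-dUTP primer extension, blocked with 2% BSA, incubated at 25 °C for 1 h with 200 nM protein in PBS, 2% BSA, salmon testes DNA and 50 µM zinc acetate, and washed. The protein was an N-terminal polyhistidine–DsRed transcription factor fusion from E. coli BL21-CodonPlus, purified on Ni–NTA.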
Chain of OsWRKY34 (Q0JBA9 entry or part of it): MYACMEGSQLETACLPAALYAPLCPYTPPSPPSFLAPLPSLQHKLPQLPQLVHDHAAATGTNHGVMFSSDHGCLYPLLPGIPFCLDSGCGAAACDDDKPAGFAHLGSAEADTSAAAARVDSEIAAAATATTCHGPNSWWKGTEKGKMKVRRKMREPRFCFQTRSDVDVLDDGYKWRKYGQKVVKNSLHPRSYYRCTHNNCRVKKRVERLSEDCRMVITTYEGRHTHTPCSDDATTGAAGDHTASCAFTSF
For the sequence “GAGGACGAAGTGGAGGCGGAGGGCAGGTGGGGAGGAGAGCCGGAGTCACCTAGTGCAG”, the binding signal was 8660 fluorescence intensity (a.u.). “GCTCGCCCGTCTTTCGCTCTGCCCGCAGCCCGCCGCCGCTCGGAGTCACCTAGTGCAG”: the binding signal was 14000 fluorescence intensity (a.u.). The figure for “TCCACGTTGACCACATCGCGTCACACCGTCCACGACTTTTCGGAGTCACCTAGTGCAG” is 12700 fluorescence intensity (a.u.); for “TGTTGTTGCCGGAATGTGTGTGTGTGCGTGTGTGTGTGTGCGGAGTCACCTAGTGCAG” it is 8720 fluorescence intensity (a.u.). With “AAATGTGCTAAAAAGTCAACGGTGTCAAACATTTCGAAATCGGAGTCACCTAGTGCAG”, the binding signal was 16400 fluorescence intensity (a.u.). To “CCTCATCCCGTCCAGCGTTCACCCGACGTCGCCCGTCGCACGGAGTCACCTAGTGCAG” belongs 10500 fluorescence intensity (a.u.); to “TGAATTGGGAAATTTCGGTGTTTTTTTTCTTCTTTTTTTTCGGAGTCACCTAGTGCAG”, 8740 fluorescence intensity (a.u.). As for “GGCTTTGTATTTTGGTGTTGAGTCCCTTCCATACAAGAACCGGAGTCACCTAGTGCAG”, the binding signal was 8040 fluorescence intensity (a.u.). As to “TTCGTTGTTGGTGGTGGTGGCGGGCGGAAGATGCGGTTGCCGGAGTCACCTAGTGCAG”, the binding signal was 10000 fluorescence intensity (a.u.).

Consider “GGGTATTTTTTAAGTAGCTAGGTGTATAATTAAATTAGTTCGGAGTCACCTAGTGCAG”, for which the binding signal was 8760 fluorescence intensity (a.u.).

For the sequence “CTCTCTCTCTCTCTCTCTCTCTCTCTCGATGCCGACGCTTCGGAGTCACCTAGTGCAG”, the binding signal is 11000 fluorescence intensity (a.u.). “ATTCTGTTGCGTCATCATGTTCCTGTCTACAGAGCTATACCGGAGTCACCTAGTGCAG”: the binding signal is 8840 fluorescence intensity (a.u.). With “TCATCAATGTCGACTTCTGTTTTGAAGTCGCTTTTTCATCCGGAGTCACCTAGTGCAG”, the binding signal is 9100 fluorescence intensity (a.u.). With “AAGCTCCGATCCACAGCGCACCTCGAGCCCTACCTCCGATCGGAGTCACCTAGTGCAG”, the binding signal was 8940 fluorescence intensity (a.u.). Turning to “TATTGTATTGGGTTGGGCCTTTGTGGTTGTCTAATGAAGTCGGAGTCACCTAGTGCAG”, the binding signal was 22300 fluorescence intensity (a.u.). To “GGAGGCCTAGGTGGTGGTGGTGGTCTTGGTGGAGGAGGGGCGGAGTCACCTAGTGCAG” belongs 28600 fluorescence intensity (a.u.); to “CTTGGACCCACTTAATATGTTATATGGCTATTTCTAGTCACGGAGTCACCTAGTGCAG”, 8220 fluorescence intensity (a.u.); to “AAGATCTCCCAGGCCTCGTGTTTTACGTCAACTGGTTGTACGGAGTCACCTAGTGCAG”, 8270 fluorescence intensity (a.u.). With “CCGTATTTTAATGTATATGACACCGTTGACTTTTTGACCACGGAGTCACCTAGTGCAG”, the binding signal was 40800 fluorescence intensity (a.u.). “TCTCGCTCGTTTTACCGCAGCATTTTGTTGTTGCTCTAGCCGGAGTCACCTAGTGCAG”: the binding signal was 8620 fluorescence intensity (a.u.). Turning to “TCATGGGCGGGTTGAGCAATGTTTCTTGTGATTAGTCTCACGGAGTCACCTAGTGCAG”, the binding signal was 16300 fluorescence intensity (a.u.).

Regarding “ATATATATGGATTAGGTTTGGATTGGGGATCATTTGTATGCGGAGTCACCTAGTGCAG”, the binding signal was 8360 fluorescence intensity (a.u.). On to “ATTTCTTTCCATCCATAATTACTAGGCTGCATTGCCTCTTCGGAGTCACCTAGTGCAG”, for which the binding signal is 8720 fluorescence intensity (a.u.). The figure for “TCCTTGTATGAATCCATTGCCTTGCTTCTGCTTGCCCATTCGGAGTCACCTAGTGCAG” is 8530 fluorescence intensity (a.u.); for “TAAGCACAGTTGACTTTTTTTTTGGTGTGTTCCGGTGTATCGGAGTCACCTAGTGCAG” it is 20900 fluorescence intensity (a.u.).

As to “TAGGGGTTAGTGTGCGAGCATGTGCTGTGTAATTTTTTAACGGAGTCACCTAGTGCAG”, the binding signal is 10600 fluorescence intensity (a.u.).

For the sequence “AGAGGGAGTATTATGTTTATGCTTTTAATTTTTCACTTTGCGGAGTCACCTAGTGCAG”, the binding signal is 9150 fluorescence intensity (a.u.). Take “TGAGTTGTTTTGTTGATAGGTATAGATATGAATCGAATTACGGAGTCACCTAGTGCAG”: the binding signal was 8950 fluorescence intensity (a.u.). For “CCGGGGCCGGCAGCGGCGGGCGGGCGGGCTCGAGCGGTGGCGGAGTCACCTAGTGCAG”, the binding signal is 9020 fluorescence intensity (a.u.). On to “ATCACTCTTCTTGGTCGTTCTTGCCATTCTTGTACCGCGACGGAGTCACCTAGTGCAG”, for which the binding signal is 18200 fluorescence intensity (a.u.).

Turning to “GGTTGCGTTGTTGCGGGCGTTGTTGCGGGCGGGCGGTCAGCGGAGTCACCTAGTGCAG”, the binding signal is 16600 fluorescence intensity (a.u.). The figure for “AACCTCTACTGCTCCATATATTTTCTTTCTGTCAGCCCATCGGAGTCACCTAGTGCAG” is 11200 fluorescence intensity (a.u.); for “ACTATTACTACCTCAGTTTTGAAATGTATGACGTTGACTTCGGAGTCACCTAGTGCAG” it is 11000 fluorescence intensity (a.u.).

For the sequence “TTATAAGATGTTTTGACTTTGGTCAAAGTCAAACTATTTCCGGAGTCACCTAGTGCAG”, the binding signal was 16600 fluorescence intensity (a.u.). To “TTCGTATTTGTTTCCGTATCCGGATTATTCATATTCGTTTCGGAGTCACCTAGTGCAG” belongs 8050 fluorescence intensity (a.u.); to “AGCTGCCACAAGCCGAAGGCACGTTGACTTAAAAGAAGCCCGGAGTCACCTAGTGCAG”, 10700 fluorescence intensity (a.u.). Consider “GATCGTTTCTATTCCTAATTCGTTTTCTTTATACTCCCTCCGGAGTCACCTAGTGCAG”, for which the binding signal was 11100 fluorescence intensity (a.u.).

On to “TCGTGGGAAGGGCAAAGAAAAGACGGGGTGGTGGGCATCGCGGAGTCACCTAGTGCAG”, for which the binding signal was 8420 fluorescence intensity (a.u.). Consider “ACCATCTTTTAAATCAGACCTCTCACCAATTTTGATATTTCGGAGTCACCTAGTGCAG”, for which the binding signal is 8230 fluorescence intensity (a.u.). As to “ACTGTTCGTCTTATTTAAAATTTTTTAAATATTATTTATACGGAGTCACCTAGTGCAG”, the binding signal was 12300 fluorescence intensity (a.u.). To “CTAACACATTCATCACATGATTAAAATTTTATTATTTATACGGAGTCACCTAGTGCAG” belongs 8510 fluorescence intensity (a.u.). To “GCTAGACTATCATCAGCAAGCTAGCAATTAAAGGCCTTGTCGGAGTCACCTAGTGCAG” belongs 64200 fluorescence intensity (a.u.).
